Measurements taken from PubChem BioAssay AID2570 (National Center for Advancing Translational Sciences (NCATS), 2010).
“And” between values parts separate entries of the source, which are not always exact repeats. Equal entries are not always repeated. Results filed as inconclusive are left out. Values without a mark were called inactive. Calls follow the shape of the dose curve; as a rule, active = well fitted curve in the direction sought with a large enough effect; inconclusive = small, poorly fitted or top-dose-only effect, or another doubt; inactive = no such curve, though single readings can be large or run the other way.

target: Vasopressin V1b receptor (Homo sapiens) (UniProt P47901); assay: Counterscreen Concentration-Response Assay for Antagonists of the Neuropeptide S Receptor: Vasopressin Receptor Calcium Signal Transduction; settings: CHO-AVPR1B, vasopressin-stimulated calcium fluorescence, FDSS
Source text: NIH Chemical Genomics Center [NCGC] NIH Molecular Libraries Probe Production centers Network [MLPCN] MLPCN Grant: X01-DA026210-01 Assay Submitter (PI): Heilig, Markus Alexander NCGC Assay Overview: Neuropeptide S receptor (NPSR), previously known as GPR154, is a recently de-orphanized G protein coupled receptor. Its endogenous ligand is the 20 amino acids peptide Neuropeptide S (NPS). […] NPS and its receptor are found in various tissues. Specifically they are highly expressed in brain areas that have been implicated in modulation of arousal, stress and anxiety. Central administration of NPS in mice produces an unusual profile of activity by inducing wakefulness and arousal, while at the same time suppressing anxiety. Therefore, NPSR may represent a novel drug target for the treatment of sleep and anxiety disorders. To identify NPSR antagonists, we developed a cell-based assay with transfected NPS receptor. NPS can stimulate the production of cAMP as well as release intracellular calcium in Chinese hamster ovary cells stably expressing NPS receptor. This change in intracellular calcium can be detected using a calcium indicator dye on a calcium imaging plate reader system (FDSS). To validate the specific action of compounds on the NPS receptor, a counterscreen was developed that tests compounds' antagonism of AVPR1B vasopressin receptor stimulation by vasopressin. […] shares 27% identity with the NPS receptor.
NCGC Assay Protocol Summary: A Chinese hamster ovary (CHO) cell line stably expressing human vasopressin receptor (AVPR1B) was maintained in F-12 Kaighn's media (Invitrogen, Carlsbad, CA, 21127) supplemented with 10 % FBS, 100 units/ml penicillin, 100 ug/ml streptomycin and 250 ug/ml geneticin at 37C, 5% CO2 in a humidified atmosphere. Before the assay, aliquots of cells were frozen and stored at -135C. The assay was performed on a FDSS-7000 kinetic plate reader in 1536-well format. The maximums of kinetic fluorescence responses were converted into text files using the instrument's software data export utility. Data for antagonist response were normalized to the controls for basal activity (DMSO only) and 100% inhibition (no signal). AC50 values were determined from concentration-response data modeled with the standard Hill equation. CHO-V1B 1536-well FDSS assay protocol: (1) Frozen CHO-V1B cells were thaw, washed once with fresh media and resuspended in F-12 Kaighn's media supplemented with 10 % FBS, 100 units/ml penicillin and 100 ug/ml streptomycin. Cells were plated at 3 ul/well (1200 cells) to black, clear-bottom, tissue-culture treated 1536-well plates, and then cultured at 37C, 5 % CO2 for 16 to 30 hours. (2) Add 3 ul of calcium dye (from High Performance PBX Calcium Assay Kit, BD Biosciences). The calcium dye was prepared according to the manufactory's instruction. (3) Incubation at 37C, 5 % CO2 for 60 min. (4) Add 23 nl/well of compound in DMSO solution. The final titration for each compound was between 0.6 nM and 46 uM. (5) Load plates to FDSS-7000. The following steps were performed on FDSS-7000. (6) Record fluorescent background (Ex 480 nm, Em 520-560 nm) for 10 s. (7) Add 2 ul of stimulation reagent (1X HBSS buffer, 0.1% BSA, 60 nM vasopressin). Record antagonist response (Ex 480 nm, Em 520-560 nm) for 180 s. Keywords: MLSMR, MLPCN, NIH Roadmap, qHTS, NCGC, NPS, Neuropeptide S Antagonists

Sequence of Vasopressin V1b receptor (Homo sapiens) (P47901 whole entry, looked up): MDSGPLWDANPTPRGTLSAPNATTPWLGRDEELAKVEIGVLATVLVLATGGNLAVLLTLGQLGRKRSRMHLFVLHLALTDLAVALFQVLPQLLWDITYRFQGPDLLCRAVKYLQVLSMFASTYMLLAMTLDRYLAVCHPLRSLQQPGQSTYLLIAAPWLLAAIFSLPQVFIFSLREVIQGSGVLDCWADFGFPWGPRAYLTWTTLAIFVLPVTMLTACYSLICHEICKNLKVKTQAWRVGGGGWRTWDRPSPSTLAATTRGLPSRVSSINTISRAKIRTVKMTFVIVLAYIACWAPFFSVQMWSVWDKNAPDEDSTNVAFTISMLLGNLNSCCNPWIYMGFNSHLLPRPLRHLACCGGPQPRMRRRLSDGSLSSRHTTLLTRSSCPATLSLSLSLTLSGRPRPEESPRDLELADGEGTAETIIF

Structure (SMILES)	max response
O=C(CCc1ccccc1)Nc1ncnc2c1C(c1ccccc1)c1c(ccc3ccccc13)O2 (stereo not given)	-23%
CCOC(=O)CCCC(=O)Nc1ncnc2c1C(c1ccccc1)c1c(ccc3ccccc13)O2 (stereo not given)	-39.8%
COc1cccc(C2c3c(ncn(-c4ccccc4Br)c3=N)Oc3ccc4ccccc4c32)c1 (stereo not given)	18.9%
N=c1c2c(ccn1CCCc1ccccc1)Oc1ccc3ccccc3c1C2c1ccccc1 (stereo not given)	-23.7%
COc1cccc(C2c3c(ncn(-c4ccc(-c5ccccc5)cc4)c3=N)Oc3ccc4ccccc4c32)c1 (stereo not given)	-10.6%
Nc1ncnc2c1C(c1ccccc1)c1c(ccc3ccccc13)O2 (stereo not given)	4.27%
COc1ccc(C2c3c(N)nc(CCCc4ccccc4)nc3Oc3ccc4ccccc4c32)cc1OC (stereo not given)	-15.9%
CCOC(=O)c1ccc(-n2cnc3c(c2=N)C(c2cccc(OC)c2)c2c(ccc4ccccc24)O3)cc1 (stereo not given)	17.2%
COc1ccc(C2c3c(nc(Cc4ccccc4)[nH]c3=O)Oc3ccc4ccccc4c32)cc1OC (stereo not given)	14.7%
O=C(c1ccccc1)N(C(=O)c1ccccc1)c1ncnc2c1C(c1ccccc1)c1c(ccc3ccccc13)O2 (stereo not given)	12.9%
Cc1c(P(=S)(c2ccccc2)c2ccccc2)[n+]2ccccc2n1CCCc1ccccc1	-9.72%
COc1cccc(C2c3c(ncn(-c4ccc(F)cc4)c3=N)Oc3ccc4ccccc4c32)c1 (stereo not given)	-36.5%
COc1cccc(C2c3c(ncn(-c4ccccc4Cl)c3=N)Oc3ccc4ccccc4c32)c1 (stereo not given)	1.44%
Cc1c(P(=S)(c2ccccc2)c2ccccc2)c2ccccc2n1C/C=C/c1ccccc1	0.93%
Cc1c(P(=S)(c2ccccc2)c2ccccc2)c2ccccc2n1Cc1ccccc1	0.753%
COc1ccc(C2c3c(nc(CCCc4ccccc4)[nH]c3=O)Oc3ccc4ccccc4c32)cc1OC (stereo not given)	12%
O=C1OC(c2ccccc2)(c2ccccc2)N2CCN(C(=O)NCc3ccc(F)cc3)CC12 (stereo not given)	22.2% and 17.7%
N=c1c2c(ccn1CCc1ccccc1)Oc1ccc3ccccc3c1C2c1ccccc1 (stereo not given)	11.4%
N=c1c2c(ncn1CCN1CCOCC1)Oc1ccc3ccccc3c1C2c1ccccc1 (stereo not given)	25.9%
COc1cccc(C2c3c(ncn(-c4ccccc4-c4ccccc4)c3=N)Oc3ccc4ccccc4c32)c1 (stereo not given)	13.8%

Structure (SMILES)	max response
CCOC(=O)CC(=O)Nc1ncnc2c1C(c1ccccc1)c1c(ccc3ccccc13)O2 (stereo not given)	-17.5%
CC(C)(C)OC(=O)Nc1ncnc2c1C(c1ccccc1)c1c(ccc3ccccc13)O2 (stereo not given)	14.3%
Cc1c(P(=S)(c2ccccc2)c2ccccc2)c2ccccc2n1CCCc1ccccc1	8.85%
COc1ccc(C2c3c(ncn(CCCc4ccccc4)c3=N)Oc3ccc4ccccc4c32)cc1OC (stereo not given)	11.1%
COc1cccc(C2c3c(ncn(-c4ccccc4OC)c3=N)Oc3ccc4ccccc4c32)c1 (stereo not given)	-19.5%
COc1ccc(C2c3c(n(CCCc4ccccc4)cnc3=N)Oc3ccc4ccccc4c32)cc1OC (stereo not given)	-23.2%
COc1ccc(C2c3ccc(OCc4ccccc4)cc3Oc3ncn(CCN4CCOCC4)c(=N)c32)cc1OC (stereo not given)	-15.2%
CCOC(=O)CCC(=O)Nc1ncnc2c1C(c1ccccc1)c1c(ccc3ccccc13)O2 (stereo not given)	-0.278%
COc1ccc(C2c3ccccc3Oc3ncn(CCN4CCOCC4)c(=N)c32)cc1OC (stereo not given)	20.8%
COc1cccc(C2c3c(ncn(CCN4CCOCC4)c3=N)Oc3ccc4ccccc4c32)c1 (stereo not given)	-2.37%
COc1cccc(C2c3c(ncn(-c4cccc(OC)c4)c3=N)Oc3ccc4ccccc4c32)c1 (stereo not given)	-13.6%
COc1ccc(C2c3c(ncn(CCc4ccccc4)c3=N)Oc3ccc4ccccc4c32)cc1OC (stereo not given)	7.55%
COc1cccc(C2c3c(ncn(-c4ccccc4C#N)c3=N)Oc3ccc4ccccc4c32)c1 (stereo not given)	2.63%
COc1cccc(C2c3c(ncn(-c4ccc(Br)cc4)c3=N)Oc3ccc4ccccc4c32)c1 (stereo not given)	0.304%
COc1ccc(C2c3c(nc(CCc4ccccc4)[nH]c3=O)Oc3ccc4ccccc4c32)cc1OC (stereo not given)	1.09%
COc1cccc(C2c3c(ncn(-c4ccccc4SC)c3=N)Oc3ccc4ccccc4c32)c1 (stereo not given)	14.8%
O=C(Cc1ccccc1)Nc1ncnc2c1C(c1ccccc1)c1c(ccc3ccccc13)O2 (stereo not given)	7.19%
COc1ccc(C2c3c(ncn(CCN4CCOCC4)c3=N)Oc3ccc4ccccc4c32)cc1OC (stereo not given)	-15.6%
N=c1c2c(ncn1-c1ccccc1)Oc1ccc3ccccc3c1C2c1ccc2c(c1)CCO2 (stereo not given)	-13.6%
Cc1c(P(=S)(c2ccccc2)c2ccccc2)[n+]2ccccc2n1C/C=C/c1ccccc1	1.44%
